Reference: PubChem BioAssay AID1259343 (VanderVen Lab, College of Veterinary Medicine, Cornell …, 2017)
Hit rate of the full screen: of about 6,200 compounds, about 2,900 (47%) were called active. So high a share suggests a set chosen from earlier hits. The list shows a part of the results. Values without a mark were called inactive. Cut-off read from the data, not from the text of the source: active = inhibition above about 50%; inactive = the rest.

assay: Mycobacterium tuberculosis growth inhibition, primary screen (AID 1259343); settings: inhibition: at 10 µM, stronger effect = higher value; outcome: 10 uM

Row | Compound | inhibition
1 | O=C1CC(=O)CC2(CCCC2)C1 | 22.1%
2 | Cc1c(N)c(C)c([N+](=O)[O-])c(C)c1[N+](=O)[O-] | -53.9%
3 | O=c1[nH]c(=O)n(CCC2=CCCCC2)c(O)c1C=C1C=CC=N1 | 89.4% (active)
4 | O=C(Cc1cc(-c2ccc3c(c2)OCO3)on1)NCc1cccs1 | 90.9% (active)
5 | Cc1ccccc1OCC1CCCN(Cc2nc(Cc3ccccc3F)no2)C1 (configuration not stated) | 47%
6 | Cc1nnc(SCc2ccc(C(=O)NCc3ccncc3)cc2)n1-c1ccc(F)cc1 | -8.13%
7 | COc1ccc(-c2cnnc(N3CCC(c4ccccc4Cl)C3)n2)cc1 (configuration not stated) | inactive
8 | CC1(C)CC2CC(C)(CN2C(=S)NC(=O)c2cccs2)C1 (configuration not stated) | 96.2% (active)
9 | CC1CCC2(CC1)Oc1ccccc1C1CC(c3ccccc3)=NN12 (configuration not stated) | 55.7% (active)
10 | Cc1ccc(-n2[nH]c(C)c(N=Nc3cccc(-c4cccc(C(=O)O)c4)c3O)c2=O)cc1C | 83.7% (active)
11 | c1cc2cc(CNc3nc(NCC4CC4)nc4ccsc34)ccc2o1 | 76.9% (active)
12 | O=c1ccc(-c2cccc(Br)c2)nn1Cc1ccccc1 | 22.6%
13 | CCCc1ccc(S(=O)(=O)Nc2ccc(F)cc2C(=O)O)cc1 | -3.59%
14 | Fc1ccc(OCc2nnc3sc(C4CC4)nn23)cc1 | 67% (active)
15 | c1ccc(CCc2noc(CN3CCN(c4nc5ccccc5s4)CC3)n2)cc1 | 89.5% (active)
16 | O=C(O)c1sc(Cl)cc1/C=C\c1ccccc1 | 4.33%
17 | Cc1ccc(Cl)cc1NC(=O)CN1CCc2ccccc2C1 | 91.4% (active)
18 | CCc1ccc(-c2nc(C)c(C(=O)Nc3ccc(OC)nc3)s2)cc1 | 42.7%
19 | O=C(CSc1ncnc2c1nnn2Cc1ccc(F)cc1)N1CCCCCC1 | -40.9%
20 | COc1cccc(C=NNc2nc(-c3ccccc3)c(C)s2)c1OC | 91.8% (active)
21 | COc1ccc(-c2noc(CN3CCCC(C(=O)c4ccccc4)C3)n2)cc1 (configuration not stated) | 27.8%
22 | NC(=S)Nc1nc2ccccc2s1 | 89.5% (active)
23 | O=c1[nH]cnc2c1nnn2-c1ccc(OC(F)(F)F)cc1 | 49.2%

Row | Compound | inhibition
24 | N#Cc1c(F)cccc1NCCNc1nc2ccccc2o1 | -5.14%
25 | O=S(=O)(Nc1cc(F)ccc1F)c1ccc(Cl)cc1F | 64.4% (active)
26 | C#CCOc1cccc(NC(=O)CSC2CCS(=O)(=O)C2)c1 (configuration not stated) | 84.6% (active)
27 | COc1cc(C=C2SC(=S)NC2=O)cc(Br)c1O | 90% (active)
28 | CCCc1ccc(NC(=O)c2cnc(C)cn2)cc1 | 100% (active)
29 | CC(=O)c1cc(CN2CCCC(C(=O)Nc3ccc(-c4cscn4)cc3)C2)cs1 (configuration not stated) | 70.9% (active)
30 | Fc1ccc(Cn2nnc3c(=S)nc[nH]c32)cc1 | 101% (active)
31 | O=C(NCc1ccco1)C12CC3CC(CC(C3)C1)C2 | 98.1% (active)
32 | CCOc1cc(C=NNc2nc(C)cs2)ccc1OC | 72% (active)
33 | Cc1csc(C(C#N)C(=O)CSc2nnc(NC3CC3)s2)n1 (configuration not stated) | 28.8%
34 | COc1ccc(C(=O)N2CCC(C(=O)Nc3cccc(-c4cccc(Cl)c4)c3)CC2)o1 | 70.5% (active)
35 | COc1ccc(-c2noc(Cc3ccc(F)c(Br)c3)n2)cn1 | 58.1% (active)
36 | CCCn1cc(SCC(=O)N2CCc3ccccc32)c2ccccc21 | 16.9%
37 | c1ccc(-c2noc(CN3CCCC(c4ccccc4)C3)n2)cc1 (configuration not stated) | inactive
38 | CCCSc1nnc(-c2c(Cl)c(CC)nn2C)s1 | 52.5% (active)
39 | O=C(Nc1ccc(-c2ccccc2)cc1)C1CC=CCC1C(=O)N1CCc2c([nH]c3ccccc23)C1 (configuration not stated) | 91% (active)
40 | Clc1ccccc1CSc1nnc(-c2ccc[nH]2)o1 | -6.43%
41 | C=CCN=c1scc(-c2ccc(C)c(C)c2)n1N=Cc1cccnc1 | -28%
42 | Cc1ccc2cccc(OCCCOc3ccc(C)c(C)c3)c2n1 | -21.9%
43 | CCS(=O)(=O)Oc1ccc(CN(C(=O)c2cccc([N+](=O)[O-])c2)C(C)C)cc1 | -14.5%
44 | Brc1ccccc1-c1nnc(SCc2nnc(-c3ccco3)o2)o1 | -32.1%
45 | CC(=O)Oc1ccc(CN2C(=O)C(CCc3ccccc3)ON=C2c2cnccn2)cc1 (configuration not stated) | 41.4%
46 | O=C(Nc1nc2ccc3ccccc3c2s1)c1ccccc1 | 61.4% (active)

Row | Compound | inhibition
47 | CC1CCc2c(nc3sc4c(c3c2N)CCCC4)C1 (configuration not stated) | 32.6%
48 | CCCc1nc(CN2Cc3ccccc3-c3ccccc3C2)no1 | -15.3%
49 | CCOc1ccc(Oc2ccccc2NC(C)=O)cc1 | 73.6% (active)
50 | S=C(Nc1ccc(Cl)cc1)Nc1ccc2cn[nH]c2c1 | 37.2%
51 | c1ccc(COc2ccc(OCCCn3cnc4ccccc43)cc2)cc1 | 85.3% (active)
52 | Cc1cc(C(=O)NCCc2ccc(Cl)cc2)c(C)o1 | 88.2% (active)
53 | NC(=O)C1CCN(CC(=O)Nc2oc3ccccc3c(=O)c2-c2ccccc2)CC1 | 12.8%
54 | N#Cc1c(N=CN2CCCCCC2)sc2c1CCCC2 | 99% (active)
55 | CCCCCCC1C(C#N)=C(N)SC(N)=C1C#N | 24.4%
56 | Clc1ccc(Cn2ncc3c(N4CCN(c5cccc(Cl)c5)CC4)ncnc32)cc1 | 14.4%
57 | O=S(=O)(Nc1ncnc2sc3c(c12)CCC3)c1cccs1 | 101% (active)
58 | OCC1(CCc2ccccc2)CCCN(Cc2cc3ccccc3o2)C1 (configuration not stated) | 23.5%
59 | CC(C)c1nnc(NS(=O)(=O)c2ccc(Cl)s2)s1 | -36.5%
60 | Cc1ccc(-c2nc(-c3ccc(Br)cc3)no2)cc1 | 11.5%
61 | Cc1cccc(OCCNC(=O)c2c(NC(=O)C3CC3)sc(C)c2C)c1 | 20.2%
62 | COc1ccc(-c2c(O)c3c(OC)c4c(cc3oc2=O)OC(C)(C)C=C4)cc1 | 63.3% (active)
63 | CC(=NNC(=O)COc1ccc(F)cc1)c1ccc2c(c1)Nc1ccccc1S2 | 16%
64 | COc1ccc(C(=O)C=Cc2ccc(Br)cc2F)c(OC)c1 | -5.68%
65 | CC1Cc2ccccc2N1Sc1ccc([N+](=O)[O-])cc1 (configuration not stated) | 58.6% (active)
66 | Cc1cc(NC(=O)c2ccc(Cl)cc2)n(-c2nc3c(c(=O)[nH]2)CCC3)n1 | 101% (active)
67 | Cc1cc(-c2nnn(CC3(O)CCCCC3)n2)ccc1F | 86.8% (active)
